Screening data from PubChem.
NPR1 antag: human Npr1 receptor antagonism; HEK293 hNpr1 GloSensor cGMP, ANP-stimulated luminescence; actives 1.6% (n = 76,000); AID 1347048; Potency, µM (titrated, usually from 46.3 µM), without a hit: at the top dose activity change, negative = inhibition, hits mostly inhibitors; calls by dose curve; also: nearly all actives have a fitted effect of over 60% in size
Target sequence (P16066 whole entry, looked up): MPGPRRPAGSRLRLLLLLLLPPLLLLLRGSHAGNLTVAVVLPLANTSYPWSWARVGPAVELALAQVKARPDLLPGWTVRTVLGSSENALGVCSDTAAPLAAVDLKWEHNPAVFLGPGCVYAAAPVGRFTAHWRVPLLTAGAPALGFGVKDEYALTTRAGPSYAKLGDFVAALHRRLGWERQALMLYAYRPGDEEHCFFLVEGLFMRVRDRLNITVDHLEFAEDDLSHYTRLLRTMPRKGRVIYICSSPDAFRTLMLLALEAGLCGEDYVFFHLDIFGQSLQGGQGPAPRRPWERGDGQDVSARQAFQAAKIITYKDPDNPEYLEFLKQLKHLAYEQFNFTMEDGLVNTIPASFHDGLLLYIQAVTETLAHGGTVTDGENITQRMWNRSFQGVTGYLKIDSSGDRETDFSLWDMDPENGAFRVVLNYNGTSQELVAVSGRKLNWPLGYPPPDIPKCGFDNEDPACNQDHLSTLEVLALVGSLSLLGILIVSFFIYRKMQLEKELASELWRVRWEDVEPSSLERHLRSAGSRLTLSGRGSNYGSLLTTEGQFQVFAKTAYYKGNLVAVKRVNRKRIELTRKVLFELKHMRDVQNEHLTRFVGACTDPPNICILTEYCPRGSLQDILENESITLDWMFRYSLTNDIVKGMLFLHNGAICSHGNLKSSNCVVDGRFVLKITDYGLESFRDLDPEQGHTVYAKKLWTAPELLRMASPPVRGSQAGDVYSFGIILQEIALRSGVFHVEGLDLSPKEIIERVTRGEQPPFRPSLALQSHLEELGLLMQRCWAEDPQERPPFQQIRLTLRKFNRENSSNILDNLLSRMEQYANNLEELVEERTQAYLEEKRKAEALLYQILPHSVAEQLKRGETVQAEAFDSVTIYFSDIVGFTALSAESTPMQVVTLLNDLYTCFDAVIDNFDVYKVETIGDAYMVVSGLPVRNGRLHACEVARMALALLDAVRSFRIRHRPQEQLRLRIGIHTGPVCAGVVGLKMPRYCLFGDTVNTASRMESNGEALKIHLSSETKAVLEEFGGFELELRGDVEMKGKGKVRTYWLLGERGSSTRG
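HEK293 cells stably expressing human Npr1 and cGMP GloSensor pGS-40F, loaded 2 h with 2% GloSensor reagent, given compound 30 min at room temperature. Luminescence read before and 20 min after 0.1 nM hNppA.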
GPT2 inh: blocks human glutamate pyruvate transaminase 2 | Q8TD30 | actives 0.25% (n = 100,000) | Recombinant GPT2, coupled pyruvate oxidase/HRP Amplex Red fluorescence | Potency, µM (doses to about 57.7 µM), without a hit: at the highest dose activity change, negative = inhibition, usual class: inhibitors; also: nearly all actives have a fitted effect of over 60% in size
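Recombinant GPT2 (10ng/uL) with 250uM a-KG and 2mM L-alanine, 30 min at room temperature, in HEPES pH 7.5 buffer. Pyruvate detected by pyruvate oxidase/HRP/Amplex Red fluorescence after 30 min in the dark; AOA (50uM) as positive control.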
HEK293 tox: cytotoxic compounds in HEK 293 cells; HEK 293 viability, ATP luminescence (CellTiter-Glo), 48-72 h; Potency, µM (highest dose often 115 µM), inactives show top-dose activity change, negative = cytotoxicity, actives largely listed as inhibitors; actives 6.6% (n = 94,000); AID 1345083; also: nearly all actives have a fitted effect of over 60% in size
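Read-out: CellTiter-Glo ATP luminescence. Cells: HEK 293, 250 cells/well. Exposure: 48 or 72 hr, 37 degree Celsius.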
3T3 cytotox: kills NIH 3T3 cells; NIH 3T3 viability, CellTiter-Glo ATP luminescence, 48-72 h; Potency, µM (doses to about 96.7 µM), inactives show at the highest dose activity change, negative = cytotoxicity, hits mostly inhibitors; actives 4.3% (n = 94,000); AID 1345082; also: nearly all actives have a fitted effect of over 55% in size
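NIH 3T3 cells at 400 cells/well received 23 nL of compound by pintool and were incubated 48 or 72 h at 37 °C. Viability was read as ATP-coupled CellTiter-Glo luminescence.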
Luciferase inh: Photinus pyralis luciferase inhibition; P08659; purified P. pyralis luciferase, luminescence, biochemical; Potency, µM (highest dose often 115 µM), usual class: inhibitors; actives 2.5% (n = 76,000); AID 1347043; also: nearly all actives have a fitted effect of over 65% in size
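FLuc 10nM, D-luciferin 10uM, ATP 10uM, Mg acetate 10mM, Tris acetate pH 7.5, Tween/BSA; cpd qHTS; enzyme added last; CCD luminescence.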
* = called active by the depositor; [ ] = remark or other dose. Only some compounds are listed: those with a hit (about 10% of all), similar ones and a draw of the others. Unless noted, calls follow the shape of the dose curve; as a rule, active = well fitted curve in the direction sought with a large enough effect; inconclusive = small, poorly fitted or top-dose-only effect, or another doubt; inactive = no such curve, though single readings can be large; an effect the other way counts as inactive or inconclusive. % is scaled to controls: 0 for no effect and ±100 for the full control effect; potency is read from the fitted curve at half-maximal effect.

What do the screens show for `O=C(Cc1ccc(F)cc1)Nc1cc(-c2ccncc2)nn1-c1ccccc1`?
GPT2 inh: -14.6%; HEK293 tox: inconclusive; 3T3 cytotox: inconclusive

Results for CC(C)c1cccc(-c2cc(NCc3ccccn3)nc3[nH]ccc23)n1 ?
NPR1 antag: -4.5%; GPT2 inh: 0.9%; HEK293 tox: 44.7µM*; 3T3 cytotox: inconclusive; Luciferase inh: inconclusive

How did COc1cccc(-c2ccc(CN3CCCC(N[S+](=O)([O-])c4ccc(C)cc4)C3)cc2)c1 (stereo not given) do in these assays?
GPT2 inh: -8.9%; HEK293 tox: 28.2µM*; 3T3 cytotox: inconclusive

How did COc1cccc(-c2ccc(CN3CCCC(NC(=O)c4ccccc4F)C3)cc2)c1 (stereo not given) do in these assays?
GPT2 inh: inactive; HEK293 tox: 39.8µM*; 3T3 cytotox: inconclusive

How did O=C(c1ccc2c(c1)OCO2)N1CCc2nc(C3CC3)nc(-c3ccc(Cl)cc3)c2CC1 do in these assays?
NPR1 antag: -12.2%; GPT2 inh: inactive; HEK293 tox: 28.2µM*; 3T3 cytotox: inconclusive; Luciferase inh: inactive

How did Cc1ccc(-c2cn3c(n2)CO[C@@H](CNC(=O)c2ccccc2)C3)cc1 do in these assays?
NPR1 antag: 0.9%[70.6 µM]; GPT2 inh: -5.8%[88.5 µM]; HEK293 tox: inconclusive; 3T3 cytotox: -8.9%[138 µM]; Luciferase inh: inconclusive

How did N#Cc1ccc(C(=O)Nc2ccc(-c3nnc4n3CCCC4)cc2)cc1 do in these assays?
NPR1 antag: -3.3%; GPT2 inh: inactive; HEK293 tox: 10.6%; 3T3 cytotox: inactive; Luciferase inh: inactive

How did Cc1ccc(C)c(-c2cc3c(=O)n(CCNC(=O)c4ccc5ccccc5n4)ccn3n2)c1 do in these assays?
NPR1 antag: -18.5%; GPT2 inh: -1.4%; HEK293 tox: 35.5µM*; 3T3 cytotox: inconclusive; Luciferase inh: inactive

What do the screens show for `COc1ccc2nc([C@H]3CCN(Cc4ccc(C(=O)O)cc4)C3)[nH]c2c1`?
NPR1 antag: 6.1%[70.6 µM]; GPT2 inh: 3.7%[88.5 µM]; HEK293 tox: -1.5%[172 µM]; 3T3 cytotox: -5.0%[174 µM]; Luciferase inh: inconclusive

Results for CCC1=C(C(=O)OC)C(c2ccc(C)cc2C)N2C(CC(=O)Nc3ccc(OC)cc3)=CSC2=N1 (stereo not given) ?
NPR1 antag: -24.0%; GPT2 inh: -12.7%; HEK293 tox: 44.7µM*; 3T3 cytotox: inconclusive; Luciferase inh: inactive

Results for O=C(Nc1ccc2ncnc(N3CCCCC3)c2c1)c1ccc(F)c(F)c1 ?
NPR1 antag: -28.2%; GPT2 inh: -8.7%; HEK293 tox: 44.7µM*; 3T3 cytotox: inconclusive; Luciferase inh: inactive

What do the screens show for `O=C(CC(c1cccc([N+](=O)[O-])c1)c1c[nH]c2ccccc12)NCc1ccccc1` (stereo not given)?
NPR1 antag: -13.7%; GPT2 inh: inconclusive; HEK293 tox: inconclusive; 3T3 cytotox: inconclusive; Luciferase inh: inactive

Results for Cc1cc(NC(=O)C2CCN(c3cc(C(F)(F)F)ncn3)CC2)ccc1Br ?
NPR1 antag: inconclusive; GPT2 inh: inactive; HEK293 tox: 25.1µM*; 3T3 cytotox: 31.6µM*; Luciferase inh: inactive

How did CCN1CCN(C(=O)c2nc3sccn3c2-c2ccc(C)cc2)CC1 do in these assays?
GPT2 inh: inactive; HEK293 tox: 1.7%; 3T3 cytotox: -9.9%

How did COc1ccc(Nc2ccnc(N3CCCC(C(=O)N4CCCCC4)C3)n2)cc1 (stereo not given) do in these assays?
GPT2 inh: inactive; HEK293 tox: inconclusive; 3T3 cytotox: inconclusive

How did Cc1ccc(OCCC2CCN(C(=O)Cc3c[nH]c4ccccc34)C2)cc1 (stereo not given) do in these assays?
NPR1 antag: inconclusive; GPT2 inh: -3.4%; HEK293 tox: 35.5µM*; 3T3 cytotox: inconclusive; Luciferase inh: inactive
